Source: ChEMBL document CHEMBL3988442, “University of Dundee, Small-Polar-MMV Screening Library” (2021)
For part of these data: Entries with a potency or affinity are not part of this list.

How the values were obtained:
Design in all cases: scale not given: direction of the effect not stated beside the values
[1] = target: Protein translocase subunit SecA (Escherichia coli (strain K12)) (UniProt P10408); experiment: Assay to Identify E. coli SecA ATPase Inhibitors; type: functional; details: 30 µM
[2] = target: T1, Ubiquitin-activating enzyme e1, putative (Leishmania donovani (strain BPK282A1)) (UniProt E9BSI1); experiment: Leishmania donovani Ubiquitin Activating Enzyme (LdE1); type: functional; details: 30 µM
T1 sequence (whole entry): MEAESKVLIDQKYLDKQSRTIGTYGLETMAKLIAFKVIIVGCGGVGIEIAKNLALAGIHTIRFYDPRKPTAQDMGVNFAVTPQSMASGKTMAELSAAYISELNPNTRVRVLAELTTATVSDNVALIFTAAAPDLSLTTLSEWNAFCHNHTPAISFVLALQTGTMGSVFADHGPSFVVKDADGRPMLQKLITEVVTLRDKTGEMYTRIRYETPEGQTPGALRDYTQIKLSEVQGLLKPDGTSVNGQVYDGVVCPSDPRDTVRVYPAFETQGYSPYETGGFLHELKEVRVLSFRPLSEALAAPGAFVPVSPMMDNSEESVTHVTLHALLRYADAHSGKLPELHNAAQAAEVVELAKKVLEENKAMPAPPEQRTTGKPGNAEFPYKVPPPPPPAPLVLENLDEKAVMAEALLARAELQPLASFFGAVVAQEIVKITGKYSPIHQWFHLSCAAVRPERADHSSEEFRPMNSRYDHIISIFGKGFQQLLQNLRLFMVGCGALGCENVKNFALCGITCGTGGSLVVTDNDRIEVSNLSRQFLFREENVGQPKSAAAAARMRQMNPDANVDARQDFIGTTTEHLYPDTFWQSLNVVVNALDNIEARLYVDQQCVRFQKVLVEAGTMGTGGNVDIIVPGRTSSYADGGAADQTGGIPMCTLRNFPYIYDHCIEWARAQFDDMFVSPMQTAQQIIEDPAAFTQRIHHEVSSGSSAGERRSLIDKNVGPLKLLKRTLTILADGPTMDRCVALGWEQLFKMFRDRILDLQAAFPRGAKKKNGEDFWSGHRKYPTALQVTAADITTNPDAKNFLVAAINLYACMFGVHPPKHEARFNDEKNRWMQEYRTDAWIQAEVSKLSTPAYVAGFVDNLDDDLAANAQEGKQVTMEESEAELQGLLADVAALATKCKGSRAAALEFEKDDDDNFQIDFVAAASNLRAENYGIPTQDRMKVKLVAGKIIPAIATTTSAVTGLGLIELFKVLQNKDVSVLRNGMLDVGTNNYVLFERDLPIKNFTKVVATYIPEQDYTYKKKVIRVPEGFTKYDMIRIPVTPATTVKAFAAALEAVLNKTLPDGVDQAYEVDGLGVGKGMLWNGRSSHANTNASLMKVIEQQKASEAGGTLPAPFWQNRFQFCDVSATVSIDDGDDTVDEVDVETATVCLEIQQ

[3] = target: Sialic acid-binding Ig-like lectin 9 (Homo sapiens) (UniProt Q9Y336); experiment: Hs-Siglec9 ALPHAscreen SOP 20170721; details: 10 µM
[4] = tested on: Trypanosoma cruzi; experiment: Trypanosoma cruzi phosphomannomutase and mannose-1-phosphate guanylyltransferase assay; type: functional; details: 10 µM
[5] = target: T2, Arginase-2, mitochondrial (Homo sapiens) (UniProt P78540); experiment: in vitro enzyme assay to detect the production of urea directly proportional to the activity of Arginase II; type: functional; details: 33.3 µM; further: in the data most compounds retested in dose-response had high values
T2 sequence (whole entry): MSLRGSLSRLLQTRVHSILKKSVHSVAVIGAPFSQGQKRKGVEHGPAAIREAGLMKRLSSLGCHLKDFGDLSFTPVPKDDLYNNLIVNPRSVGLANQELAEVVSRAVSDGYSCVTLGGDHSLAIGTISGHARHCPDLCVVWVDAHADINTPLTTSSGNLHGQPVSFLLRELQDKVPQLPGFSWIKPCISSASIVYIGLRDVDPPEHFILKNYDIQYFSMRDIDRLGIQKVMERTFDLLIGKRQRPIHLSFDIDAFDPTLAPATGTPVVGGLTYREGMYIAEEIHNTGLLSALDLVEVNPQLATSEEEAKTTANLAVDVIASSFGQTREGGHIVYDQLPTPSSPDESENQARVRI

[6] = target: T3, Proteasome subunit beta (Trypanosoma cruzi) (UniProt O96673); experiment: Trypanosoma cruzi proteasome chymotrypsin-like activity (TcProtChymo) assay.; further: in the data most compounds retested in dose-response had high values; type: functional; details: 9.37 µM
T3 sequence (whole entry): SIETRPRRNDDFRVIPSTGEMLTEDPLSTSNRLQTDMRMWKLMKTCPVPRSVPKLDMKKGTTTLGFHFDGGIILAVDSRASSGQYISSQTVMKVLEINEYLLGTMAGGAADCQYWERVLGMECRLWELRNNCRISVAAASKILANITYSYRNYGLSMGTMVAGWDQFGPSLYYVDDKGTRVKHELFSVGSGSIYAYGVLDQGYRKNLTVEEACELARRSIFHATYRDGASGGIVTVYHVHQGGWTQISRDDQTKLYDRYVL

[7] = species: Homo sapiens; experiment: To identify inhibition of the IFN signalling (Jak-Stat) pathway via expression of an eGFP reporter gene under the control of an IFN-stimulated response element (ISRE) containing MxA promoter.; type: functional; details: 30 µM
[8] = target: T4, Tyrosyl-tRNA synthetase, putative (Trypanosoma cruzi (strain CL Brener)) (UniProt Q4DSP6); experiment: Trypanosoma cruzi tyrosyl tRNA synthetase (TcYRS) _High Tyrosine SOP; type: functional; details: 30 µM; further: in the data most compounds retested in dose-response had high values
T4 sequence (whole entry): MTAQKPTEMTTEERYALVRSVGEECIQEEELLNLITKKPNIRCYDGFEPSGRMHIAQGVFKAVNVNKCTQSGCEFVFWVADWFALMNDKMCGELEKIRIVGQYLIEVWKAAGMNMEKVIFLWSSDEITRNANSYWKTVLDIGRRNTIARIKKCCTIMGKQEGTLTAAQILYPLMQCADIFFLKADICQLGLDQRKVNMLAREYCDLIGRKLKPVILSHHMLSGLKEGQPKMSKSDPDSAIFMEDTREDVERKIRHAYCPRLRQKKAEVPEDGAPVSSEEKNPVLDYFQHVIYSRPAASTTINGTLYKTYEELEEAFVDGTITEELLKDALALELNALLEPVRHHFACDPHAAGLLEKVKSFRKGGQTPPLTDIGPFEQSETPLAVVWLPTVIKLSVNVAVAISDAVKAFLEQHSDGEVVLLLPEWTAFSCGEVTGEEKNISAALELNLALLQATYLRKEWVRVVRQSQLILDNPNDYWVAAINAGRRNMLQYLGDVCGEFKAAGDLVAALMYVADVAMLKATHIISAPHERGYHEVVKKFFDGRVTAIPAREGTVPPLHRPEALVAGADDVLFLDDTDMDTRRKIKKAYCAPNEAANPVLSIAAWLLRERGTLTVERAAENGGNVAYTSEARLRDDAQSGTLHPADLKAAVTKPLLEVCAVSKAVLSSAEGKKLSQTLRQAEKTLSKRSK

[9] = target: T4, Tyrosyl-tRNA synthetase, putative (Trypanosoma cruzi (strain CL Brener)); experiment: Trypanosoma cruzi tyrosyl tRNA synthetase (TcYRS) SOP; type: functional; details: 30 µM
[10] = target: Chromo domain-containing protein 1 (Saccharomyces cerevisiae (strain ATCC 204508 / S288c) (Baker's yeast)) (UniProt P32657); experiment: ScCHD-1 Enzyme Inhibition Assay; type: functional; details: 30 µM; further: in the data most compounds retested in dose-response had high values
Sequence of Chromo domain-containing protein 1 (Saccharomyces cerevisiae (strain ATCC 204508 / S288c) (Baker's yeast)) (P32657 whole entry, the tested form may be a part): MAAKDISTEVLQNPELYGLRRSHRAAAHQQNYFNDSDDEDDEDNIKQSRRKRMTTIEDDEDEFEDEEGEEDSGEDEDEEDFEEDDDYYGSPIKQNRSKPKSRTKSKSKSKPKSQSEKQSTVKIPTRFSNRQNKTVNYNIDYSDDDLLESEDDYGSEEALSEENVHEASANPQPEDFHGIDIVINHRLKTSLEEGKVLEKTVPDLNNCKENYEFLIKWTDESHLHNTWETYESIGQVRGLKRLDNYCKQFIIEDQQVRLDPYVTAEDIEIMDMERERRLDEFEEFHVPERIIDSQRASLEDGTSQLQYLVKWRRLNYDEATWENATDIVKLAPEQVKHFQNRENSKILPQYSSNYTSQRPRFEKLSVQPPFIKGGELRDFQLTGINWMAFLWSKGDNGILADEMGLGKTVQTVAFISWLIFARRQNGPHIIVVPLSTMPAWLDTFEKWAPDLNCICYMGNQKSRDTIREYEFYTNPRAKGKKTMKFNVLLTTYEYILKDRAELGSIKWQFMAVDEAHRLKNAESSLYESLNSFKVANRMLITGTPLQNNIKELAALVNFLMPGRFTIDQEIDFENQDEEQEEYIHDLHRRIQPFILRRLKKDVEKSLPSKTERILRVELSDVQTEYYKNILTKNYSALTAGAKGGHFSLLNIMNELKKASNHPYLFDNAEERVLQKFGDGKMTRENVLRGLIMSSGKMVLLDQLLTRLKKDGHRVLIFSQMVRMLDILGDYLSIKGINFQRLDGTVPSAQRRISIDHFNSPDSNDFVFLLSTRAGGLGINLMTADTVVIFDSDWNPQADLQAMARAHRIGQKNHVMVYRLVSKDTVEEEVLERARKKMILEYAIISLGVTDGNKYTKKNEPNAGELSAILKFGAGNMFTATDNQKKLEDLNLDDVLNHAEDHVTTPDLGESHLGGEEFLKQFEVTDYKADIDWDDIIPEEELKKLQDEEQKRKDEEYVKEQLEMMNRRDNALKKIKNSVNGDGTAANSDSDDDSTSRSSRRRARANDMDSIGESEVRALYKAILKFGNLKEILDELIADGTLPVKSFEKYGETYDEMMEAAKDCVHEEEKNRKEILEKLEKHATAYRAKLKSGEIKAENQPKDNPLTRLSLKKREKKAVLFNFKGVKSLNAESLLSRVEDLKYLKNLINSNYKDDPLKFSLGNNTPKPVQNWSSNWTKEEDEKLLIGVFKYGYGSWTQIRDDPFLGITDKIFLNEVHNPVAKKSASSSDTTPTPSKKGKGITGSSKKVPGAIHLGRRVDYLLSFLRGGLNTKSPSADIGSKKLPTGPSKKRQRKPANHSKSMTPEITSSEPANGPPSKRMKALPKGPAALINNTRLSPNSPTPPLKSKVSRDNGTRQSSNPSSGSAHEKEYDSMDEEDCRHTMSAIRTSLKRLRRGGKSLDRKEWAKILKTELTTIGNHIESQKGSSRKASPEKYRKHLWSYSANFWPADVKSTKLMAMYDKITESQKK

Sequence of Protein translocase subunit SecA (Escherichia coli (strain K12)) (P10408 whole entry): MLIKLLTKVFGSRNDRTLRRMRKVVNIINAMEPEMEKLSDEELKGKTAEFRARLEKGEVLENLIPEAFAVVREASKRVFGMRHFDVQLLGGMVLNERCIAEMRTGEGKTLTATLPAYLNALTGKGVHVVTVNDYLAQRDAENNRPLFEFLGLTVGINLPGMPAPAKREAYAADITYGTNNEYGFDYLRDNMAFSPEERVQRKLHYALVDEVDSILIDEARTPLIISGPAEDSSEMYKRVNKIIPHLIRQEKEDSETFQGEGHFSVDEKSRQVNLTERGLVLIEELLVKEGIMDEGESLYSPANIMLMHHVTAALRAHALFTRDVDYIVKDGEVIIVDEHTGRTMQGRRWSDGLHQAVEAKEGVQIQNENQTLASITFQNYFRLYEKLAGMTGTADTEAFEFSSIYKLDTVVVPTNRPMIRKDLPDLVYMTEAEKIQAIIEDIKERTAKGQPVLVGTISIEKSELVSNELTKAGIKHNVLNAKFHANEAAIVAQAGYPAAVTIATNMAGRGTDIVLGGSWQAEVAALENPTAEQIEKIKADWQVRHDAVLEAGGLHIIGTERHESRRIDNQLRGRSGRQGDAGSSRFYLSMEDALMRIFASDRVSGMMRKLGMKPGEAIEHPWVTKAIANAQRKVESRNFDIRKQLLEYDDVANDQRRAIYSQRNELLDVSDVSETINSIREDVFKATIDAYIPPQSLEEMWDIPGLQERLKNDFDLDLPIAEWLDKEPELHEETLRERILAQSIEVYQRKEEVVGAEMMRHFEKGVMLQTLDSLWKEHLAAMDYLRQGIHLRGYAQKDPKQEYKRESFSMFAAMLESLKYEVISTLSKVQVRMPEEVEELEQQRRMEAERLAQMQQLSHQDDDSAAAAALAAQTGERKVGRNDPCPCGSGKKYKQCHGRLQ
Sequence of Sialic acid-binding Ig-like lectin 9 (Homo sapiens) (Q9Y336 whole entry): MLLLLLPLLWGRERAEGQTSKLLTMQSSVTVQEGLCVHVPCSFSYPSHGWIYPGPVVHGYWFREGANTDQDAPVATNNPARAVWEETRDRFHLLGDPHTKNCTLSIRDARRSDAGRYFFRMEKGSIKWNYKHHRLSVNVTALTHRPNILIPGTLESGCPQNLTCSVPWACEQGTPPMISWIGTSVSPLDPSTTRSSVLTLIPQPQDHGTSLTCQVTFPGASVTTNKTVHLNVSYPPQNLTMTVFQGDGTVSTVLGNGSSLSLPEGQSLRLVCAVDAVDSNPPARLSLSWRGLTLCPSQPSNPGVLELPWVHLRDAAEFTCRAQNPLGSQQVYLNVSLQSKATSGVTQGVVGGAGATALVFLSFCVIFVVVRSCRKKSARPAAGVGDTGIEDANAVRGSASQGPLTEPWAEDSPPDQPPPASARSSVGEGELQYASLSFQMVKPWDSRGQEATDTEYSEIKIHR

Row | Structure (SMILES) | Percent Effect [1] [%] | Percent Effect [2] [%] | Percent Effect [3] [%] | Percent Effect [4] [%] | Percent Effect [5] [%] | Percent Effect [6] [%] | Percent Effect [7] [%] | Percent Effect [8] [%] | Percent Effect [9] [%] | Percent Effect [10] [%]
1 | COCC(=O)N1CCC(c2cc(C(F)(F)F)n3ccnc3n2)CC1 | -4.74 | 17.3 | 7.36 | 3.75 | 0.885 | 9.85 | 5.45 | 3.17 | 15 | -24.5
2 | COC(=O)CC(c1cnn(C)c1)c1oc(C)cc(=O)c1O (stereo not given) | -7.67 | 0 | 0.282 | -5.33 | -3.85 | 6.85 | 8.46 | 0.532 | 0 | -1.21
3 | Cn1c(C2CC2)nc2c1CCN(CCS(=O)(=O)c1ccccc1)C2 | -3.66 | -5.33 | 1.61 | 5.22 | 0 | -2.46 | 3.62 | 0.526 | 0 | -4.67
4 | O=C(NCc1cc[nH]n1)NCC(c1ccc(F)cc1)N1CCOCC1 (stereo not given) | -1.44 | 23.1 | -10.9 | 4.79 | 2.87 | 7.93 | 8.57 | 4.31 | 20.5 | -7.47
5 | CC(C)NC(=O)C1CN(C(=O)Nc2ccccc2)CC12CCOCC2 (stereo not given) | -8.24 | 3.9 | -2.62 | -3.02 | 1.22 | 22.9 | 14.5 | 6.84 | 2.56 | -3.13
6 | CC(C)CC(=O)N1C[C@@H]2CCN(c3ncccn3)C[C@@H]2C1 | -0.224 | 11.7 | -0.117 | 0.375 | -5.02 | 14.2 | 17.9 | 0 | -10 | -10.7
7 | CCOc1ccc2[nH]c(=O)c(CN3CCC(O)CC3)cc2c1 | -8.45 | 5.41 | 3.7 | 3.4 | -1.75 | 3.77 | -4.92 | 9.04 | 21.9 | -0.516
8 | COc1ccccc1-c1cc(C(F)(F)F)c2c(C)nn(CC(=O)O)c2n1 | 5.48 | 14.7 | -8.22 | -2.56 | 6.64 | 11.5 | 26.5 | -13.8 | -17.5 | -17.5
9 | COc1ncc(C2(O)CCN(Cc3ccccc3O)CC2)c(OC)n1 | -3.88 | 22.7 | 0.188 | 1.58 | -3.1 | 13.6 | -5.87 | 6.35 | 20 | -23.4
10 | CC(C)c1nc(CN2CCCN(Cc3nnc(C4CC4)o3)CC2)no1 | -2.61 | 8 | -2.85 | -0.602 | 4.43 | 17.2 | 14.1 | 3.68 | 7.69 | -9.7
11 | Cc1cc(C(=O)NCc2ccnc(N3CCN(C)CC3)c2)c(C)s1 | -2.97 | -28.2 | -3.6 | -0.657 | 3.69 | 3.67 | -0.506 | 8.13 | 20.5 | -3.48
12 | Cc1noc(C2CCN(C(=O)CN(C)c3ccc(Cl)cn3)CC2)n1 | -1.77 | 12.8 | -5.03 | 4.6 | 6.56 | 8.11 | 3.6 | 8.13 | 20.5 | -1.95
